AmpC no deterg – qHTS Inhibitors of AmpC Beta-Lactamase (assay without detergent); P00811; AmpC nitrocefin hydrolysis, absorbance 480 nm, 0.0001% Triton; Potency, µM (highest dose often 57.1 µM), for inactives: at the top dose activity change, negative = inhibition, usual class: inhibitors; 0.52% of 330,000 active; AID 485341, 2010;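 also: potency is read from the fitted curve at half-maximal effect; plate controls were no compound for no effect and no enzyme for full effect; nearly all actives have a fitted effect of over 20% in size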
Target sequence (P00811 whole entry, looked up): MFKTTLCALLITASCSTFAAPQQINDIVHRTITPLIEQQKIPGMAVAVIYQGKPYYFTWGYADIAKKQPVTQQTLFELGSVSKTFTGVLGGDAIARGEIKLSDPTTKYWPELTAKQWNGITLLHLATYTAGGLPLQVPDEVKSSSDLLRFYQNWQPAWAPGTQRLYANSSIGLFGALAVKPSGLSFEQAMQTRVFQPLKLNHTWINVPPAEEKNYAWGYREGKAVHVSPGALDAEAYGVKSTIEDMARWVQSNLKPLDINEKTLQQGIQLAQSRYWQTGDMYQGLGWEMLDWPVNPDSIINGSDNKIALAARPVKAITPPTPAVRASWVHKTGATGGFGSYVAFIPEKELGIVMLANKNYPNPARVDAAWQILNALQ
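20 mM phosphate pH 7.0 + 0.01% (detergent screen) or 0.0001% Triton X-100; 5.3 nM AmpC reagent; cpd preinc 15 min RT; nitrocefin (800 uM stock) to start; A480 q20 s × 4 min; Activity was normalised to no-enzyme and no-compound control wells.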
CHX counter-1 – Cycloheximide Counterscreen for Small Molecule Inhibitors of Shiga Toxin. cell reporter, cycloheximide protein synthesis inhibition counterscreen. max response, %. 12% of 300,000 active. AID 2314, 2010; in the data active = max response mostly above about 13%, no sharp cut-off; inactive = mostly below about 14%; also: read at 38.3 µM for the half of the compounds with a filed dose; 0% is about no effect
AmpC detergent – qHTS Inhibitors of AmpC Beta-Lactamase (assay with detergent) | P00811 | AmpC hydrolysis of nitrocefin, absorbance 480 nm, 0.01% Triton | Potency, µM (titrated, usually from 114 µM), for inactives: at the highest dose activity change, negative = inhibition, most hits filed as inhibitors | 0.041% of 370,000 active | AID 485294, 2010;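 also: potency is read from the fitted curve at half-maximal effect; 0% = no-compound wells and -100% = no-enzyme wells; nearly all actives have a fitted effect of over 25% in size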
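AmpC (5.3 nM in the dispensed reagent) in 20 mM phosphate pH 7.0 with 0.01% (detergent screen) or 0.0001% Triton X-100 was preincubated with compounds for 15 min at room temperature. Nitrocefin was then added from an 800 uM solution, and hydrolysis was followed at 480 nm.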
AMA1 RON2 block – qHTS for Inhibitors of AMA1-RON; Towards Development of Antimalarial Drug Lead: Primary Screen | Plasmodium falciparum AMA1 (3D7) - RON2 peptide interaction | AlphaScreen AMA1-biotinylated RON2 peptide binding | Potency, µM (doses to about 58.2 µM), inactives show top-dose activity change, negative = inhibition, actives largely listed as inhibitors | 0.2% of 360,000 active | AID 720542, 2013;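 also: potency is read from the fitted curve at half-maximal effect; 0% = vehicle wells and -100% = peptide control; nearly all actives have a fitted effect of over 45% in size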
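AMA1 (3D7) with his tag at 25 nM final met compounds first, then biotinylated RON2 peptide at 25 nM; detection used donor plus acceptor beads, 10 µg/mL apiece, read by AlphaScreen after 30 min at room temperature.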
SARS PLpro yeast-1 – qHTS of Yeast-based Assay for SARS-CoV PLP | Potency, µM (series often up to 32.9 µM), inactives show top-dose activity, positive = growth rescue, most hits filed as activators | 0.19% of 330,000 active | S. cerevisiae expressing SARS-CoV PLpro, growth rescue | AID 485353, 2010; calls by dose curve; also: potency is read from the fitted curve at half-maximal effect; 0% is about no effect; nearly all actives have a fitted effect of over 55% in size
Shiga inhibitor – A qHTS for Small Molecule Inhibitors of Shiga Toxin; inhibition, % at 38.7 µM; Vero cells, Shiga toxin protein synthesis inhibition reporter; 9.2% of 290,000 active; in the data active = inhibition mostly above about 28%, no sharp cut-off; inactive = mostly below about 43%; also: 0% is about no effect
CHX counter-2 – Cycloheximide Counterscreen for Small Molecule Inhibitors of Shiga Toxin (Confirmatory) | shares compounds with Shiga inhibitor | Cycloheximide counterscreen, protein synthesis reporter, Shiga toxin assay | Potency, µM (highest dose often 38.3 µM), without a hit: at the top dose activity (activation), most hits filed as activators | 3% of 510 active | AID 2318, 2010; calls by dose curve; also: potency is read from the fitted curve at half-maximal effect; 0% is about no effect
SARS PLpro yeast-2 – qHTS of Yeast-based Assay for SARS-CoV PLP: Hit Validation; shares compounds with SARS PLpro yeast-1; yeast expressing SARS-CoV PLpro, growth phenotype rescue; calls only; 19% of 1,000 active; AID 652038, 2013; call rule not given here
An asterisk follows results filed as active; i = inactive; ? = inconclusive; · = no result given; + = active, no number; [ ] = remark or other dose. This is one part of a sample in which hits are shown more often than they occur. Unless noted, calls follow the shape of the dose curve; as a rule, active = well fitted curve in the direction sought with a large enough effect; inconclusive = small, poorly fitted or top-dose-only effect, or another doubt; inactive = no such curve, though single readings can be large; an effect the other way counts as inactive or inconclusive.

SMILES	AmpC no deterg	CHX counter-1	AmpC detergent	AMA1 RON2 block	SARS PLpro yeast-1	Shiga inhibitor	CHX counter-2	SARS PLpro yeast-2
Cc1cc(C(F)(F)F)n2nc(-c3ccc(Br)cc3)cc2n1	·	·	8.3%	·	·	·	·	·
CCOC(=O)N1CCN(S(=O)(=O)c2ccc(C(=O)NNc3nc4ccc(Cl)cc4s3)cc2)CC1	?	1.2	?	145.0%	10µM*	-13.1	·	+
Nc1c(-c2ccccc2)cnn1-c1cccc(C(F)(F)F)c1	?	68.3*	-2.5%	1.0%	-12.9%	83.0*	·	·
Cc1ccc(C)n1-c1ccc(NC(=O)c2ccccc2)cc1	-47.6%	7.1	-3.0%	-2.0%	8.2%	32.2*	?	·
COc1ccc(OC)c(NC(=O)CSc2sc3c(O)cc(=O)[nH]c3c2C#N)c1	-20.3%	-5.9	4.1%	?	16.9%	-6.2	·	·
CCOC(=O)N1CCN(S(=O)(=O)c2ccc(C(=O)NNc3nc4c(C)cccc4s3)cc2)CC1	-22.1%	-2.3	?	95.6%	7.94µM*	6.7	·	+
Cc1ccc(C(=O)NC2CCCc3ccccc32)cc1[N+](=O)[O-] (stereo not given)	?	8.4	?	-10.2%	-7.7%	40.6	·	·
O=c1[nH]nc(CNc2ccc(C(F)(F)F)cc2)c2ccccc12	-34.1%	15.3	?	0.0%	?	29.4*	?	·
CC(OC(=O)c1ccc2c(=O)n3c(nc2c1)CCC3)C(N)=O (stereo not given)	-7.7%[11.4 µM]	10.9	-1.2%	23.6%	0.3%	51.2*	1.4%	·
CC(C)C(=O)NC(c1ccccc1)c1cc([N+](=O)[O-])c2cccnc2c1O (stereo not given)	-41.7%	1.1	?	?	?	-14.1	·	i
O=c1n(Cc2ccc(F)cc2)nc2n1-c1ccccc1SC2	-46.9%	14.0	-3.6%	7.4%	0.7%	31.2*	5.8%	·
CCCOc1ccc(/C=N/Nc2cc(N3CCOCC3)ncn2)c(O)c1	32.0%	-1.0	-12.6%	78.5%	5.01µM*	-2.7	·	+
Cc1oc(C(C)(C)C)cc1C(=O)NCC(=O)NCC(=O)O	1.5%	2.0	5.6%	3.0%	14.4%	49.8*	-3.5%	·
CCCC(=O)NC(c1cccs1)c1cc([N+](=O)[O-])c2cccnc2c1O (stereo not given)	-34.7%	-1.2	?	-2.4%	·	14.8	·	i
Cc1cc2nc(CCN3CCOCC3)n(S(=O)(=O)c3ccc(C(C)(C)C)cc3)c2cc1C	-4.4%	11.6	?	-2.6%	7.2%	38.4*	?	·
COCCC1CCCCN1C(=O)c1cc(COc2ccc(-n3cncn3)cc2)on1 (stereo not given)	89.2%	1.3	1.3%	7.3%	?	11.9	·	i
CN1CC2(C)OC(=O)C(Cl)=C2CC1c1ccccc1 (stereo not given)	-10.2%	-2.6	-8.6%	1.0%	7.4%	-3.2	·	·
Cc1cc(F)ccc1S(=O)(=O)Nc1ccccc1C(=O)Nc1ccccc1N1CCOCC1	-24.2%	-1.8	-5.7%	-0.9%	5.0%	-8.0	·	·
Cc1nnc2c3ccccc3c(-c3ccc(O)cc3)nn12	-16.4%	-3.4	?	-11.9%	?	-6.8	·	i
COC(=O)c1sc2cccc(F)c2c1S(=O)(=O)NCc1ccccc1Cl	·	·	6.3%	·	·	·	·	·
Nc1nc(-c2nn(Cc3ccccc3F)c3ncccc23)ncc1C1CC1	·	2.4	·	·	·	28.0*	3.2%	·
Cc1cccc2sc(NNC(=O)c3ccc(S(=O)(=O)N4CCc5ccccc5C4)cc3)nc12	14.1µM*	6.7	-8.8%	35.6%	10µM*	7.6	·	+
COc1ccccc1CNC(=S)NCCc1ccccc1	-20.1%	12.5	-12.5%	-1.4%	?	46.7*	·	?
O=C(Cc1ccsc1)NCC(=O)Nc1ccccc1Br	-24.8%	·	·	-0.9%	1.1%	·	·	·
CCc1nc2ccccc2c(=O)n1NCCc1ccccc1	-5.4%	-0.7	-3.7%	2.8%	11.5%	49.1*	3.7%	·
SMILES	AmpC no deterg	CHX counter-1	AmpC detergent	AMA1 RON2 block	SARS PLpro yeast-1	Shiga inhibitor	CHX counter-2	SARS PLpro yeast-2
CC(C)NS(=O)(=O)c1ccc2c3c(cccc13)CC2	-20.4%	8.4	5.3%	0.5%	-0.8%	-10.6	·	·
O=C1CN(C(=O)c2ccccc2[N+](=O)[O-])C(c2ccccc2)c2cc(Br)ccc2N1 (stereo not given)	-10.8%	1.0	-14.1%	-2.7%	-0.5%	-5.6	·	·
C=CCNC(=O)c1c(O)c2cccc3c2n(c1=O)CCC3	-18.3%	-3.9	?	12.7%	-7.3%	·	·	·
COc1ccc(N2CCN(C(=O)C3CCC(Cn4c(=S)[nH]c5ccccc5c4=O)CC3)CC2)cc1 (stereo not given)	5.3%	0.4	-10.5%	2.2%	-3.9%	-9.1	·	·
CCC(=O)NC(c1cccs1)c1cc([N+](=O)[O-])c2cccnc2c1O (stereo not given)	-29.9%	-2.9	-14.3%	?	?	-11.4	·	i
COCCNC(=S)N/N=C(\C)c1ccc(OC)cc1	-3.7%	-3.2	-10.9%	41.6%[11.6 µM]	22.4µM*	-2.5	·	+
COc1cccc(-c2cnc(C(O)c3c(C)cc(C)cc3C)[nH]2)c1 (stereo not given)	·	·	·	2.8%	·	·	·	·
COc1ccc(C(=O)NC(=S)Nc2cccnc2)cc1Cl	-19.9%	-2.9	-12.8%	42.4%	-18.1%	-3.3	·	·
CCN(CCNC(=O)C1CCN(Cc2nc(-c3cccc(Cl)c3)oc2C)CC1)c1ccccc1	172.4%	10.4	-6.5%	?	-1.9%	104.7*	-2.0%	·
Cc1ccsc1C1Nc2ccc3ncccc3c2C2=C1C(=O)CC(C)(C)C2 (stereo not given)	9.5%	8.4	7.1%	3.1%	11.2µM*	-16.4	·	i
O=C(O)c1cccc(OCCN2CCCC2=O)c1	-12.3%	-1.6	-4.7%	9.6%	-1.2%	-4.5	·	·
CCNC(=O)/C(C#N)=C/c1c(N2CCOCC2)nc2ccccn2c1=O	-48.2%	-3.9	?	-2.3%	5.1%	-17.0	·	·
COc1ccc(C(=O)CC(=O)C(=O)Nc2cc(Cl)c(OC)cc2OC)cc1	-31.1%	-0.8	2.0%	34.0%	?	-3.5	·	+
Cc1nn(-c2ccc(C(=O)Nc3nnc(C4CC4)s3)cc2)c(C)c1Cl	-9.6%	-2.7	-17.0%	12.4%	-4.4%	-13.0	·	·
CCOC(=O)N1CCN(S(=O)(=O)c2ccc(C(=O)NNc3nc4cc(C)cc(C)c4s3)cc2)CC1	20.0%	-3.4	-0.6%	57.7%	7.94µM*	-11.9	·	?

Source: PubChem (National Center for Advancing Translational Sciences (NCATS))
